Test results reported in the supplement of paper PMC13380429.

Test system: Vero E6 infected with SARS-CoV-2
Experiment: inhibition of SARS-CoV-2 cytopathic effect; higher = more antiviral protection, active = above 15
Conditions: 48 h

Measured: inhibition of SARS-CoV-2 cytopathic effect

O=c1[nH]nc2c3c(cccc13)N=C(CN1Cc3ccccc3C1)N2
inactive: 1 nM 0.7% | 8.33 nM -0.79% | 100 nM 0.78% | 833.33 nM 0.24% | 10000 nM 1.13%

CNC(=O)c1c(C)oc2cc(Oc3ncnc4cc(OC)c(OC)cc34)ccc12 [fruquintinib]
inactive: 1 nM 2.39% | 8.33 nM -2.79% | 100 nM -1.12% | 833.33 nM -3.32% | 10000 nM -0.11%

NS(=O)(=O)c1cc2c(cc1C(F)(F)F)NC(Cc1ccccc1)NS2(=O)=O (stereo not given) [bendroflumethiazide]
inactive: 1 nM -0.89% | 8.33 nM -3.12% | 100 nM -0.42% | 833.33 nM -1.39% | 10000 nM 0.82%

COc1ccc(-c2coc3cc(O)cc(O)c3c2=O)cc1 [4-methylgenistein]
inactive: 1 nM -1.18% | 8.33 nM -0.05% | 100 nM 0.18% | 833.33 nM -1.7% | 10000 nM 2.29%

c1cnc(SCc2cccnc2)nc1 [tasuldine]
inactive: 1 nM 1.94% | 8.33 nM 1.66% | 100 nM 0.38% | 833.33 nM 0.69% | 10000 nM 1.89%

CC(C)(Oc1ccc(C(=O)c2ccc(Cl)cc2)cc1)C(=O)O [fenofibric-acid]
inactive: 1 nM 0.66% | 8.33 nM -0.84% | 100 nM 0.44% | 833.33 nM 1.29% | 10000 nM -0.37%

CC(=O)CC(=O)O [lithium-acetoacetate]
inactive: 1 nM -0.56% | 8.33 nM -0.05% | 100 nM 1.48% | 833.33 nM 1.82% | 10000 nM 0.27%
